Some test systems named below: SK-MEL-2 melanoma; EKVX NSCLC; SN12C renal; UO-31 renal; TK-10 renal; ACHN renal; A498 renal; CCRF-CEM leukemia; MOLT-4 leukemia; SR leukemia; RPMI-8226 leukemia; OVCAR-8 ovarian; OVCAR-5 ovarian; OVCAR-4 ovarian; SK-OV-3 ovarian; IGROV1 ovarian; OVCAR-3 ovarian; HS 578T breast; NCI/ADR-RES ovarian.
Common to all, as to assay: NCI-60 one-dose screen, 48 h (100 = growth as untreated, 0 = no growth, -100 = all killed)
Conditions in all cases: 10 µM unless noted

Experimental findings from PubChem BioAssay (NCI) are described below.

Compounds without any hit were thinned out: in the full panel of roughly 83,000, 20% have a hit.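 Interpretation: 100, growth as untreated; towards 0, rising growth inhibition; 0, no net growth; 0 to -100, cell death. Compounds scoring below 10 were considered active.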 Unmarked numbers belong to inactive results. Active and inactive are the calls of the source.

Regarding `CCCCn1c(-c2cccc(OC)c2)nc2cc(OC)c(OC)cc2c1=O`, the growth in the assay on SK-MEL-2 melanoma is 101%; in the assay with EKVX NSCLC, 70.8%; with SN12C renal, 98.1%; in the assay on UO-31 renal, 80.6%; with TK-10 renal, 215%; in the assay on ACHN renal, 97.8%. The growth in the assay with A498 renal is 110%; in the assay on CCRF-CEM leukemia, -22.6% (active); in the assay on MOLT-4 leukemia, 69.8%; with SR leukemia, 75.1%; in the assay with RPMI-8226 leukemia it was 58.9%; with OVCAR-8 ovarian it was 118%. Further, the growth with OVCAR-5 ovarian is 101%; in the assay with OVCAR-4 ovarian it was 108%; in the assay on SK-OV-3 ovarian it was 119%; with IGROV1 ovarian it was 89.2%; in the assay on OVCAR-3 ovarian, 113%; in the assay on HS 578T breast, 104%. The growth with NCI/ADR-RES ovarian is 94.2%.

Consider `COc1ccc(-c2cc3ccc(N(C)C)cc3nc2N)c(F)c1`, for which the growth in the assay with SK-MEL-2 melanoma is 47.9%; in the assay on EKVX NSCLC it was 32.2%; with SN12C renal it was 54%; in the assay on UO-31 renal, 39.3%; in the assay on TK-10 renal it was 49.1%; with ACHN renal it was 56.8%. In addition, the growth in the assay on A498 renal is 47.1%; in the assay with CCRF-CEM leukemia, 39.7%; in the assay on MOLT-4 leukemia, 26.3%; in the assay on SR leukemia it was 12.9%; in the assay with RPMI-8226 leukemia, -19.7% (active); in the assay on OVCAR-8 ovarian, 26.3%. Moreover, the growth with OVCAR-5 ovarian is 69.6%; in the assay with OVCAR-4 ovarian, 42.2%; with SK-OV-3 ovarian, 46.8%; in the assay with IGROV1 ovarian it was 54.3%; in the assay on OVCAR-3 ovarian, 34.6%; in the assay with HS 578T breast it was 62.8%. The growth in the assay with NCI/ADR-RES ovarian was 26%.

Consider `O=c1c(-c2ccc3c(c2)OCO3)coc2c(CO)c(O)ccc12`, for which the growth in the assay on SK-MEL-2 melanoma is -66.3% (active); in the assay on EKVX NSCLC, 3.55% (active); in the assay with SN12C renal, -3.58% (active); with UO-31 renal, -81.9% (active); with TK-10 renal, -15.2% (active); in the assay on ACHN renal it was -30.5% (active). The growth in the assay on A498 renal was -26.7% (active); in the assay with CCRF-CEM leukemia, 1.63% (active); in the assay with MOLT-4 leukemia, 90.3%; in the assay with SR leukemia it was 13.4%; in the assay on RPMI-8226 leukemia, 2.57% (active); in the assay with OVCAR-8 ovarian, 24.3%. Further, the growth is 35.8% in the assay on OVCAR-5 ovarian; 41.7% in the assay with OVCAR-4 ovarian; -18.3% (active) with SK-OV-3 ovarian; 5.08% (active) with IGROV1 ovarian; -55.1% (active) with OVCAR-3 ovarian; 6.65% (active) with HS 578T breast.

With `C=C1C(=O)O[C@H]2[C@H]1CC/C(COC(=O)c1ccccc1)=C\CC[C@@]1(C)O[C@@H]21`, the growth in the assay on SK-MEL-2 melanoma was 15%; in the assay on EKVX NSCLC, 11.5%; in the assay with SN12C renal, -22.4% (active); in the assay on UO-31 renal, -95.7% (active); in the assay with TK-10 renal it was -0.228% (active); with ACHN renal it was -83.7% (active). Moreover, the growth is 99.4% in the assay on A498 renal; -26% (active) in the assay with CCRF-CEM leukemia; -22.2% (active) in the assay with MOLT-4 leukemia; -14.1% (active) with SR leukemia; -36.4% (active) with RPMI-8226 leukemia; -34.3% (active) in the assay on OVCAR-8 ovarian. In addition, the growth in the assay with OVCAR-5 ovarian is 2.5% (active); in the assay on OVCAR-4 ovarian it was 5.21% (active); in the assay on SK-OV-3 ovarian it was 95.4%; in the assay with IGROV1 ovarian it was -24.9% (active); with OVCAR-3 ovarian, -44.5% (active); in the assay with HS 578T breast it was 44%. Besides, the growth with NCI/ADR-RES ovarian was 36.2%.

Turning to `CNC(=O)NN`, the growth was 119% in the assay with SK-MEL-2 melanoma; 91.5% in the assay on EKVX NSCLC; 110% in the assay with SN12C renal; 71.7% in the assay with UO-31 renal; 111% with TK-10 renal; 88.9% in the assay on ACHN renal. The growth in the assay on A498 renal is 93.2%; in the assay on CCRF-CEM leukemia, 65.8%; in the assay on MOLT-4 leukemia, 105%; in the assay on SR leukemia, 104%; with RPMI-8226 leukemia it was 91.9%; in the assay on OVCAR-8 ovarian, 97.5%. The growth with OVCAR-5 ovarian was 82.5%; in the assay with OVCAR-4 ovarian, 110%; with SK-OV-3 ovarian, 95.9%; with IGROV1 ovarian, 108%; with OVCAR-3 ovarian, 91.8%.

Turning to `CCn1cc(/C=C2\Oc3cc(OCC#N)ccc3C2=O)c2cc(OC)ccc21`, the growth in the assay on SK-MEL-2 melanoma is 37.5%; with EKVX NSCLC, 47.8%; in the assay on SN12C renal, 42.4%; in the assay with UO-31 renal, 45.7%; with TK-10 renal it was 74.2%; with ACHN renal it was 54.2%. The growth was 62.4% in the assay with A498 renal; 9.65% (active) in the assay on CCRF-CEM leukemia; 12.9% with MOLT-4 leukemia; 19.2% with SR leukemia; 15.1% in the assay on RPMI-8226 leukemia; 21% with OVCAR-8 ovarian. The growth was 62.1% with OVCAR-5 ovarian; 85.6% with OVCAR-4 ovarian; 43.3% in the assay with SK-OV-3 ovarian; 43.3% in the assay on IGROV1 ovarian; -6.84% (active) in the assay on OVCAR-3 ovarian; 29.4% with HS 578T breast. Also, the growth in the assay with NCI/ADR-RES ovarian was 11.2%.

Consider `CSc1nc(N)nc2c1ncn2C`, for which the growth was 92.3% in the assay with SK-MEL-2 melanoma; 94.2% in the assay on EKVX NSCLC; 97.6% in the assay on SN12C renal; 94.6% in the assay on UO-31 renal; 93.5% in the assay on TK-10 renal; 106% in the assay on ACHN renal. For the same compound, the growth with A498 renal was 119%; with CCRF-CEM leukemia, 98.3%; with MOLT-4 leukemia, 87.6%; in the assay with SR leukemia, 91.7%; in the assay on RPMI-8226 leukemia, 96.4%; in the assay with OVCAR-8 ovarian, 106%. Besides, the growth in the assay with OVCAR-5 ovarian was 100%; in the assay on OVCAR-4 ovarian it was 103%; with SK-OV-3 ovarian, 90.4%; in the assay with IGROV1 ovarian, 106%; in the assay on OVCAR-3 ovarian it was 100%; in the assay on HS 578T breast, 106%. Further, the growth with NCI/ADR-RES ovarian is 98.8%.

For `c1nc(SC2=NCCN2)c2[nH]cnc2n1`, the growth with SK-MEL-2 melanoma was 38.8%; in the assay on EKVX NSCLC, 88.7%; in the assay on SN12C renal, 78.7%; with UO-31 renal, 40.6%; with TK-10 renal, 22.6%; in the assay on ACHN renal it was 54.2%. Further, the growth was 92.8% in the assay on A498 renal; 31.3% in the assay on CCRF-CEM leukemia; 16% in the assay with MOLT-4 leukemia; 22% in the assay on SR leukemia; 29.2% in the assay with RPMI-8226 leukemia; 41% with OVCAR-8 ovarian. Moreover, the growth in the assay with OVCAR-5 ovarian is 48.5%; with OVCAR-4 ovarian it was 61.7%; in the assay with SK-OV-3 ovarian, 8.1% (active); with IGROV1 ovarian, 64%; with OVCAR-3 ovarian, 30.8%; in the assay on HS 578T breast, 79.4%. Further, in the assay on NCI/ADR-RES ovarian, the growth was 22.5%.

Consider `Clc1ccc(OCc2nc(-c3ccccc3)n[nH]2)c(Cl)c1`, for which the growth in the assay on SK-MEL-2 melanoma was 103%; in the assay with EKVX NSCLC it was 93.8%; in the assay with SN12C renal, 96.6%; in the assay with UO-31 renal, 77.1%; in the assay on TK-10 renal it was 122%; with ACHN renal it was 98%. Further, the growth was 104% with A498 renal; 85.9% with CCRF-CEM leukemia; 98.7% in the assay with MOLT-4 leukemia; 97.1% in the assay with SR leukemia; 94% in the assay on RPMI-8226 leukemia; 96.5% in the assay with OVCAR-8 ovarian. Further, the growth is 99.7% in the assay on OVCAR-5 ovarian; 98.1% in the assay on OVCAR-4 ovarian; 80.9% in the assay with SK-OV-3 ovarian; 97.6% in the assay with IGROV1 ovarian; 108% in the assay with OVCAR-3 ovarian; 88.6% with HS 578T breast. Moreover, the growth with NCI/ADR-RES ovarian was 101%.
